The entries come from a sample that favours hits as a whole.
Tb PYK inh – inhibitors of Trypanosoma brucei pyruvate kinase; Q57TT1; TbPYK enzyme, Kinase-Glo Plus ATP luminescence, 45 min; Potency, µM (highest dose often 76.8 µM), for inactives: at the highest dose activity, negative = inhibition, actives largely listed as inhibitors; actives 0.12% (n = 410,000); AID 624173; note: potency is the fitted concentration of half-maximal effect; % is set by controls: 0 for no effect and ±100 for the full control effect; nearly all actives have a fitted effect of over 50% in size
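In this concentration-response screen, enzyme-free wells defined baseline while DMSO plates tracked drift. Each reaction combined TbPYK, substrate, compound and 130 uM ADP for 45 min at room temperature. Kinase-Glo Plus luminescence gave the signal.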
LmPK inhibitor – inhibitors of Leishmania mexicana pyruvate kinase | actives 0.37% (n = 290,000) | Q27686 | purified LmPK, Kinase-Glo ATP luminescence, 1 h | Potency, µM (series often up to 57.5 µM), for the others: top-dose activity change, negative = inhibition, actives largely listed as inhibitors; note: potency is the fitted concentration of half-maximal effect; % is set by controls: 0 for no effect and ±100 for the full control effect
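qHTS format; LmPK 0.1 nM; substrates PEP 0.5 mM and ADP 0.1 mM. One-hour room-temperature incubation, then coupled luciferase luminescence; 0.5 nM enzyme wells mark activation.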
CHX counter – affects cycloheximide protein synthesis inhibition readout, counter-screen; cell reporter, cycloheximide protein synthesis inhibition counterscreen; max response, %; actives 12% (n = 300,000); in the data active = max response mostly above about 13%, no sharp cut-off; inactive = mostly below about 14%; note: read at 38.3 µM for the half of the compounds with a filed dose; 0% is about no effect
Shiga toxin inh – Shiga toxin inhibition; Vero cells, Shiga toxin protein synthesis inhibition reporter; inhibition, % at 38.7 µM; actives 9.2% (n = 290,000); AID 2315; in the data active = inhibition mostly above about 28%, no sharp cut-off; inactive = mostly below about 43%; note: 0% is about no effect
Giardia FBPA inh – Giardia lamblia aldolase inhibition; purified Giardia FBPA; Potency, µM (highest dose often 59.6 µM), inactives show top-dose activity, negative = inhibition, actives largely listed as inhibitors; actives 0.71% (n = 290,000); note: potency is the fitted concentration of half-maximal effect; % is set by controls: 0 for no effect and ±100 for the full control effect; nearly all actives have a fitted effect of over 55% in size
Target sequence (A8B2U2 whole entry, looked up): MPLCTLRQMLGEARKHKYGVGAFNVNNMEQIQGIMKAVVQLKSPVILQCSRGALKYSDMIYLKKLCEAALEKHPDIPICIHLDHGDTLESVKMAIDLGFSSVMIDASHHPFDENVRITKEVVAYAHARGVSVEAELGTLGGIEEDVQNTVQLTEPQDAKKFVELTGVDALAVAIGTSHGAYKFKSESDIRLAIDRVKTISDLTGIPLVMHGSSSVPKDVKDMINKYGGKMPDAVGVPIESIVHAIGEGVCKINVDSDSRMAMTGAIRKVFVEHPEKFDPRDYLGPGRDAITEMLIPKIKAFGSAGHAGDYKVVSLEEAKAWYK
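Giardia FBPA (40 nM reagent) was preincubated 10 min at RT with compound (up to 57.5 uM final), then substrate plus GAPDH/TPI/NAD/arsenate coupling system with diaphorase/resazurin was added; resorufin fluorescence (525/598 nm) was read after 20 min.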
Sm TGR inh – blocks Schistosoma mansoni thioredoxin glutathione reductase | Q962Y6 | purified TGR, DTNB reduction, TNB absorbance 405 nm | Potency, µM (titrated, usually from 114 µM), inactives show at the highest dose activity change, negative = inhibition, hits mostly inhibitors | actives 3% (n = 360,000); note: potency is the fitted concentration of half-maximal effect; % is set by controls: 0 for no effect and ±100 for the full control effect; nearly all actives have a fitted effect of over 60% in size
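First, TGR (20 nM dispensed) and NADPH were mixed with compound. Second, a 15 min room-temperature incubation followed. Third, further NADPH and then DTNB were added to start the reaction. Finally, TNB absorbance was monitored kinetically.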
The depositor's hits bear a star; ? = inconclusive; nt = not tested or not shown. Unless noted, calls come from the whole dose curve; as a rule, active = well fitted curve in the direction sought with a large enough effect; inconclusive = small, poorly fitted or top-dose-only effect, or another doubt; inactive = no such curve, though single readings can be large; an effect the other way counts as inactive or inconclusive.

SMILES | Tb PYK inh | LmPK inhibitor | CHX counter | Shiga toxin inh | Giardia FBPA inh | Sm TGR inh
COCCCN1C(=O)C(CC(=O)NCCCN(C)C)CC(C(=O)N(C(C)C)C(C)C)=C1C (configuration not stated) | -8% | nt | nt | nt | nt | nt
Fc1ccc(COc2ccc(-c3nnco3)cc2)c(Cl)c1 | 2% | -5% | 30* | 84* | 7% | -18%
CC(=O)CSc1nc2cc3c(cc2cc1C#N)OCCO3 | -4% | 7% | 14 | 32 | ? | 11%
CC(NC(=O)c1ccc2c(c1)N(Cc1cccc(F)c1)C(=O)c1ccccc1S2)c1ccccc1 (configuration not stated) | -2% | nt | nt | nt | nt | 11%
COc1cc(CN2CCC(C(=O)N3CCN(c4ccccc4F)CC3)CC2)cc(OC)c1O | -3% | 1% | -7 | -22 | ? | ?
CCOc1ccc(N2C(=O)C(Cl)=C(Nc3ccccc3O)C2=O)cc1 | -7% | 1% | 37* | 97* | -10% | 18µM*
O=C1/C(=C/c2cccnc2)CCC/C1=C\c1cccnc1 | -8% | 1% | -2 | -5 | 0% | 40µM*
COc1ccc(CCCNC(=O)C2CCC(=O)N(CCc3cccc(F)c3)C2)cc1 (configuration not stated) | -5% | -6% | 10 | 22 | nt | -13%
Cc1ccc(S(=O)(=O)NC2CCCCCCC2)cc1 | -12% | 3% | -5 | -5 | -6% | 3%
Cc1ccc(NC(=O)C(C)Sc2nc(-c3ccccc3)c(C#N)c(=O)[nH]2)c(C)c1 (configuration not stated) | 0% | nt | nt | nt | nt | -3%
N#Cc1ccc(NC(=S)NC(=O)C2CC2)cc1 | 2% | nt | nt | nt | nt | nt
O=C1NC(=O)[C@@H]2C3c4ccccc4C=CN3[C@H](C(=O)c3cccs3)[C@H]12 (some centres not stated) | nt | 4% | 31* | 69 | ? | -33%
Nc1ccc(Nc2nc(-c3ccncc3)cs2)cc1 | -5% | -8% | 34* | 62 | 1% | 7%
O=C(O)C1CC(=O)N(c2ccc(OCc3ccccc3Cl)cc2)C1 (configuration not stated) | -12% | -9% | -4 | -4 | 27% | 8%
CSc1nc(O)c(C(c2ccccc2)c2c(O)nc(SC)[nH]c2=O)c(=O)[nH]1 | -14% | -1% | -1 | -1 | -12% | 7.9µM*
CC1CCN(c2c([N+](=O)[O-])nn(-c3ccc4c(c3)OCCO4)[n+]2[O-])CC1 | 2% | 6% | 61* | 162* | -20% | -1%
Cc1ccc2c(c1)CC(C)N2S(=O)(=O)c1nnc(NC(=O)c2ccccc2F)s1 (configuration not stated) | 3% | nt | nt | nt | nt | -10%
Cc1ccc(NC(=O)c2oc3ccc(S(=O)(=O)N(C)C4CCCCC4)cc3c2C)c(C)c1 | 6% | nt | nt | nt | nt | 2%
COc1ccc(C(=O)NCc2nnc(SCC(=O)NC3CCCCC3)o2)cc1 | 5% | -10% | -9 | 6 | nt | 1%
C=C(C)C(=O)OCC(=O)NCc1ccccc1 | -14% | -1% | 36* | 114* | 7% | 0%
O=C(c1ccc(-c2ccc(Cl)cc2Cl)o1)N1CCOCC1 | -7% | -3% | 42* | 80* | 3% | -7%
CC1(C(=O)NS(=O)(=O)C2CC2)CCCN(C(=O)c2ccc(F)c(Cl)c2)C1 (configuration not stated) | -7% | nt | nt | nt | nt | nt
CCc1ccc(C(C)NC(=O)c2ccc(F)cc2)cc1 (configuration not stated) | 11% | -1% | 11 | 20 | -1% | 8%
COc1ccc(/C=C/C(=O)c2ccncc2)c2ccccc12 | 7% | -2% | 7 | 2 | ? | ?
COC(=O)c1ccc(NC(=S)NC2CCCCC2)cc1 | -1% | 0% | 23 | 41* | 0% | -31%
SMILES | Tb PYK inh | LmPK inhibitor | CHX counter | Shiga toxin inh | Giardia FBPA inh | Sm TGR inh
Cc1nn2c(N3CCCC3)c3c(nc2c1-c1ccccc1)CCC3 | -2% | 3% | 10 | 14 | -8% | 11µM*
O=C(NCCNc1ccc([N+](=O)[O-])cc1)c1cc(F)c(F)cc1Cl | 0% | nt | nt | nt | nt | nt
CC1(C(=O)NS(=O)(=O)c2cccc(Cl)c2)CCN1C(=O)Cc1ccc(-c2ccccc2)cc1 (configuration not stated) | 0% | nt | nt | nt | nt | nt
COc1ccc(NC(=O)Nc2ccc(F)c(Cl)c2)cc1 | 1% | -9% | 65* | 91* | 0% | -22%
CCn1c(SCC(=O)O)nnc1-c1ccccc1OC | 2% | 7% | 49* | 103* | -23% | 2%
Cc1cc(C(=O)CSc2nnc(-c3cccnc3)n2-c2ccccc2)c(C)n1CC1CCCO1 (configuration not stated) | -3% | -10% | 23* | 97 | 7% | -29%
Cc1ccc(NC(=O)CSCc2ccco2)cc1 | 3% | -4% | 23* | 105* | -4% | ?
COc1ccccc1CN1CN(S(=O)(=O)c2ccccc2)c2nc3ccccc3nc21 | 2% | 7% | 31* | 110* | -6% | -3%
Cc1ccc(CNC(=O)CSc2ncc3c(n2)-c2ccc(Cl)cc2N(Cc2ccccc2)S3(=O)=O)cc1 | -2% | nt | nt | nt | nt | 2%
COc1cccc(NC(=O)C(=S)NC2CCCCC2)c1 | -2% | -17% | 50* | 106* | -4% | -3%
Cc1ccc(-n2c(=O)c3sccc3n(CC(=O)NC3CCCCC3)c2=O)cc1 | 3% | -5% | 12 | 112* | 4% | 6%
COc1ccc(CNc2cccc3[nH]c(C(F)(F)F)nc23)cc1 | -17% | 4% | -5 | 8 | -27% | 32µM*
O=C(Nc1ccc(Oc2cccc3ccccc23)cc1)c1ccco1 | 0% | 8% | 29* | 44 | -10% | 8%
NCCC(=O)N[C@@H](Cc1cnc[nH]1)C(=O)O | nt | nt | nt | nt | 2% | nt
c1ccc(OCCCCn2cnc3ccccc32)cc1 | -1% | 0% | 6 | 14 | -1% | -1%
Cc1ccc(NC(=O)Cn2c(-c3cncs3)nc3ccccc32)c(Br)c1 | 0% | nt | nt | nt | nt | -11%
O=C(NCCc1ccccc1)c1ccc(Cl)cc1[N+](=O)[O-] | -4% | 5% | 27* | 67* | 18% | 9%
Cc1cc2c(s1)c1cnn(Cc3cccc(F)c3F)c(=O)c1n2C | nt | nt | 9 | 19 | nt | nt
CCOC(CNC(=O)c1ccc2nc(N3CCC(C)CC3)sc2c1)OCC | -12% | 2% | 25* | 57 | 4% | -1%
Cc1ccc(Nc2ccccc2)nn1 | -5% | -5% | 15 | 25 | 0% | 7%
N#CC1=C(N)C2=CCCC[C@H]2[C@H](c2ccc(Br)cc2)C1(C#N)C#N | -14% | 0% | 7 | 12 | ? | 32µM*
C[C@@]12C=Cc3occc3C1CC[C@@]13C[C@@H](CCC12)[C@@](O)(CO)C3 (some centres not stated) | nt | nt | 0 | 23 | -8% | nt
COc1cc(C(=O)NCC2CCCO2)ccc1OCc1ccccc1Cl (configuration not stated) | 4% | -1% | 16* | 37 | 16% | 2%

Compound activity from PubChem BioAssay.
